Measured values from PubChem BioAssay (NCI).
About 83,000 compounds went through this panel and 20% of them were active in at least one assay; those are over-represented in the sample as a whole.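 Cell lines were cultured in 96-well plates, exposed to a single compound concentration, and assessed for percent growth 48 hours later.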 Calls of active or inactive are those of the source. The calls were made as follows: active = growth percent below 10; inactive = the rest.

Tested on: UACC-257 melanoma
Test: NCI-60 one-dose screen, 48 h (100 = growth as untreated, 0 = no growth, -100 = all killed)
Conditions: 10 µM unless noted

Compound	growth
COc1ccc2c(c1)/C(=C/c1sc(=S)n(Cc3ccco3)c1O)C=N2	61.3% (inactive)
Cc1cc2[nH]c(=O)c3c4ncccc4cn3c2cc1C	108% (inactive)
Cc1nc2ccccc2c(/C=C/c2ccccc2)c1C(=O)/C=C/c1ccc(C(F)(F)F)cc1	-21.9% (active)
CN1CCN(CC(=O)N2c3cccc4cccc(c34)N(C(=O)CN3CCN(C)CC3)C2c2cn(-c3ccccc3)nc2-c2cccc([N+](=O)[O-])c2)CC1	-75.9% (active)
Cc1ccc(S(=O)(=O)N/N=C/C2(c3ccccc3)CC2)cc1	99.7% (inactive)
COc1cc(Nc2cn[nH]c2-c2ccc(Cl)cc2)cc(OC)c1OC	71.3% (inactive)
CNC(=O)c1cc(-n2ccc3cc(NC(=O)c4ccc(N5CCOCC5)c(C(F)(F)F)c4)ccc32)ccn1	84.3% (inactive)
CN1CCN(c2ccc(-c3cc4c(Nc5ccc(F)c(Cl)c5)ncnn4c3)cc2)CC1	69.2% (inactive)

Tested on: M14 melanoma
Test: as above
Conditions: 10 µM unless noted

Compound	growth
CC(=O)Oc1ccccc1C(=O)N=C1[Se]CCCN1C(=O)c1ccccc1OC(C)=O	-10.4% (active)
O=C1NC(=O)C(Cn2cnc3ccccc32)N1 (stereo not given)	103% (inactive)
O=C1CCC(C(=O)NCCNCCNC(=O)C2CCC(=O)N2)N1 (stereo not given)	96.5% (inactive)
COc1cccc(-c2nc(-c3ccc(NC(=O)c4ccccc4)cc3)[nH]c2-c2ccnc(Br)c2)c1	29.6% (inactive)
Nc1cc2c(cc1Br)-c1cc(Cl)ccc1C2=O	105% (inactive)
COc1cc2cc(Oc3ccc(NC(=O)Nc4cc(C(F)(F)F)cc(C(F)(F)F)c4)cc3)c(C)nc2cc1OCCN1CCOCC1	17.6% (inactive)
CCCCOc1nc2ccc(OC)cc2cc1-c1cc(-c2ccc(Cl)cc2)nc(-c2ccc(Cl)cc2)c1	111% (inactive)
COc1ccc(N2C(=O)C(Oc3ccccc3)C2c2ccc(C)cc2)cc1 (stereo not given)	93.1% (inactive)
CC(C)c1cc(C(C)C)c(S(=O)(=O)Oc2ccc(NC(=O)c3ccc(Cl)cc3)cc2)c(C(C)C)c1	36.2% (inactive)
COc1cc(C2CC(c3cccc(Br)c3)=NN2C(C)=O)cc(OC)c1OC (stereo not given)	8.38% (active)
Brc1ccc2[nH]cc(-c3nc(-c4c[nH]c5ccncc45)cs3)c2c1	-73.3% (active)
O=C(N/N=C/c1c(Cl)cccc1Cl)c1ccc(C(F)(F)F)nc1Nc1cccc(C(F)(F)F)c1	23.6% (inactive)
Cc1[nH]c(C(=O)Nc2ccc(C(=O)N3CCNCC3)cc2OC(C)C)c(Cl)c1Cl	45.5% (inactive)
O=c1c2cc(F)cc(Cl)c2sc2c(NCCCNCCO)nc3ccccc3c12	62.3% (inactive)
Cc1[nH]c(C(=O)Nc2ccc(C(=O)NCCN)cc2OC(C)C)c(Cl)c1Cl	-31.1% (active)
O=C(S)CNC(=O)c1ccccc1	95.9% (inactive)
COc1cccc(OC)c1C(=O)N[C@@H]1C(=O)N2[C@@H]1SC(C)(C)[C@@H]2C(=O)O	97.9% (inactive)
CCCCn1c(-c2ccc(C(=O)O/N=C(\N)c3ccc(OC)cc3)cc2)nc(-c2ccccc2)c1-c1ccccc1	51.3% (inactive)
CCCCCCN(CCCCCC)c1ccc(/C=C2/SC(=O)NC2=O)c(C)c1	90.1% (inactive)

Compound	growth
COc1cc(C(=O)N2N=C(c3ccc(S(C)(=O)=O)cc3)CC2c2ccco2)cc(OC)c1OC (stereo not given)	65.2% (inactive)
COc1ccc(-c2cc(-c3ccc(Cl)cc3)c(C#N)c(=O)n2CCCCCC(=O)Nc2ccccc2N)cc1	-10.9% (active)
COc1cccc(-c2nn(-c3ccccc3)cc2-c2ccnc(N3CCOCC3)c2)c1	100% (inactive)
COc1cc(CNS(=O)(=O)c2ccc(C)cc2)ccc1OCc1cn(-c2ccccc2)nn1	99.2% (inactive)
O=C(CCOCCNC(=O)COc1ccc2c(c1)OCC(c1ccc(F)cc1)C2=O)NCCCC(O)(P(=O)(O)O)P(=O)(O)O (stereo not given)	109% (inactive)
COc1ccc(C(=O)n2nc(-c3ccccc3)nc2N)cc1OC	105% (inactive)
Cc1cc(C)c(-c2c(N)cc(Br)cc2Br)c(N)c1	41.4% (inactive)
[O-][n+]1c2ccccc2[n+]([O-])c2c3ccccc3[nH]c21	98.5% (inactive)
Cc1c(C(=O)/C=C/Nc2c(Cl)cc(S(N)(=O)=O)cc2Cl)sc2nc3ccccc3n12	106% (inactive)
Cc1ccc(C(C)C)cc1C(=O)C[n+]1ccccc1	95.6% (inactive)
COc1ccc2c(c1)/C(=C/c1sc(=S)n(Cc3ccco3)c1O)C=N2	11.8% (inactive)
Cc1cc2[nH]c(=O)c3c4ncccc4cn3c2cc1C	67.3% (inactive)
Cc1nc2ccccc2c(/C=C/c2ccccc2)c1C(=O)/C=C/c1ccc(C(F)(F)F)cc1	-31.3% (active)
CN1CCN(CC(=O)N2c3cccc4cccc(c34)N(C(=O)CN3CCN(C)CC3)C2c2cn(-c3ccccc3)nc2-c2cccc([N+](=O)[O-])c2)CC1	-81.7% (active)
Cc1ccc(S(=O)(=O)N/N=C/C2(c3ccccc3)CC2)cc1	115% (inactive)
COc1cc(Nc2cn[nH]c2-c2ccc(Cl)cc2)cc(OC)c1OC	8.84% (active)
CNC(=O)c1cc(-n2ccc3cc(NC(=O)c4ccc(N5CCOCC5)c(C(F)(F)F)c4)ccc32)ccn1	62.4% (inactive)
CN1CCN(c2ccc(-c3cc4c(Nc5ccc(F)c(Cl)c5)ncnn4c3)cc2)CC1	66.7% (inactive)
